ALDH1A1 block: ALDH1A1 (human) enzyme inhibition. P00352. Purified ALDH1A1, NADH fluorescence, propionaldehyde substrate. hit rate 7.3% among 220,000. Potency, µM (highest dose often 75.3 µM), without a hit: at the highest dose activity, negative = inhibition, most hits filed as inhibitors;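 also: potency is read from the fitted curve at half-maximal effect; plate controls were no enzyme wells and a reference inhibitor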
Target sequence (P00352 whole entry, looked up): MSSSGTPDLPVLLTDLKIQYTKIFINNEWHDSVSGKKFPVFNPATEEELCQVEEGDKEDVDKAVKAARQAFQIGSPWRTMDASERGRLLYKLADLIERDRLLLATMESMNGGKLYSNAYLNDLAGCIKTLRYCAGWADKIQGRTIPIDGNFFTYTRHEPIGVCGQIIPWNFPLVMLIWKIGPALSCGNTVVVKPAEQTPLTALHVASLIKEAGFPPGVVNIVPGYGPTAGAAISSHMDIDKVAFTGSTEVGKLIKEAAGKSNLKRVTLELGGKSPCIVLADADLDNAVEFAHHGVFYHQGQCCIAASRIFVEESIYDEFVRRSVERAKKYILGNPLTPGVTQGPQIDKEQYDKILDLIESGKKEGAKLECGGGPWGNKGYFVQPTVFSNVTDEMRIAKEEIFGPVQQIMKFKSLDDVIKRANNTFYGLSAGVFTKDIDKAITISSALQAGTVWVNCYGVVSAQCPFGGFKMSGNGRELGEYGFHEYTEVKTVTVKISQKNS
LMNA splice mod: modulators of lamin A splicing | HeLa LMNA splicing GFP/RFP minigene ratio, 48 h | Potency, µM (highest dose often 46.1 µM), inactives show top-dose ratio change, negative = inhibition, most hits filed as inhibitors | hit rate 0.01% among 200,000; active = well fitted inhibition curve with a large enough effect in the signal ratio, with a control signal flat, not every such curve was filed as active; inconclusive = small, poorly fitted or top-dose-only effect, or effect the other way, or a change in a side signal; the % refers to the signal ratio; also: potency is read from the fitted curve at half-maximal effect
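Read-out is the ratio of GFP to DsRed2 object intensity, acquired by 488 nm laser-scanning cytometry on HeLa lamin A-EGFP minigene reporter cells. Compound incubation 48 hrs at 37 °C in Opti-MEM with 2% FBS; DMSO 0.5% final.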
HPGD inh: HPGD (human) dehydrogenase inhibition. purified HPGD, NADH fluorescence kinetic, PGE2 substrate. Potency, µM, for the others: top-dose activity change, negative = inhibition, usual class: inhibitors. hit rate 4.3% among 150,000. AID 894; also: potency is read from the fitted curve at half-maximal effect
Target sequence (P15428 whole entry, looked up): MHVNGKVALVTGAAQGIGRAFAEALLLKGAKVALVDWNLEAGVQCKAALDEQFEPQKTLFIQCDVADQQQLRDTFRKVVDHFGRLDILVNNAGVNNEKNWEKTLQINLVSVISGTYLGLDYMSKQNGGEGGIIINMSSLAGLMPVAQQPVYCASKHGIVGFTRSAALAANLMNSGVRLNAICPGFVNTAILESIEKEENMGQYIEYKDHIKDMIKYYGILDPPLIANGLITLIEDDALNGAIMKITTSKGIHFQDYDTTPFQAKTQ
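NADH formation kinetics: reaction with 30 uM PGE2 and 1 mM NAD+ (final), 20 nM enzyme, Tris-HCl pH 8 with Tween 20, after 15 min compound preincubation at room temperature. Fluorescence change, last versus first of five reads.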
PNC inhibitor: blocks assembly of the perinucleolar compartment; PC3M PTB-GFP, PNC prevalence imaging, 16 h; active compounds read low; activity change (PNC), negative = inhibition, % at 10 µM; hit rate 3.1% among 140,000; AID 2417;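 active = readout at or below -70, meaning at least 70% loss of cells showing the perinucleolar compartment, a nuclear body marking cancer cells; inconclusive = readout between -30 and a set limit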;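 also: plate controls were DMSO wells for no effect and camptothecin positive control wells for full effect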
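PC3M cells stably expressing PTB-GFP, 750–1000 cells/well, treated 16 h at 37 °C with compound (23 nl of library stock), in duplicate. After paraformaldehyde fixation and Hoechst stain, imaged at 20x; PNC prevalence scored by image analysis.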
12-hLO inh: inhibitors of human 12-lipoxygenase (ALOX12); Potency, µM (doses to about 57.1 µM), without a hit: at the top dose activity change, negative = inhibition, usual class: inhibitors; P18054; hit rate 0.12% among 150,000; purified 12-hLO, xylenol orange hydroperoxide absorbance; active = well fitted inhibition curve with a large enough effect; inconclusive = small, poorly fitted or top-dose-only effect; also: potency is read from the fitted curve at half-maximal effect; nearly all actives have a fitted effect of over 55% in size
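150 nM 12hLO, 25 mM Hepes pH 7.0 + 0.01% Triton X-100; cpd preinc 15 min RT; 40 uM arachidonic acid, 30 min RT; Fe-XO 30 min; A573/A405 ratio as read-out.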
* = called active by the depositor; ? = inconclusive; . = no result given; [ ] = another dose, or the depositor's remark. Shown are actives, neighbours in structure and some others; about 10% of the full set was active somewhere. Unless noted, calls follow the shape of the dose curve; as a rule, active = well fitted inhibition curve with a large enough effect (not every such curve was filed as active); inconclusive = small, poorly fitted or top-dose-only effect, or another doubt; inactive = no such curve, though single readings can be large or run the other way. Unless noted, % is scaled to controls: 0 for no effect and ±100 for the full control effect.

SMILES	ALDH1A1 block	LMNA splice mod	HPGD inh	PNC inhibitor	12-hLO inh
COc1ccc2cc(CN(Cc3cccnc3)Cc3nnnn3Cc3ccccc3)c(=O)[nH]c2c1	8.91µM*	-4.6%	-3.3%	-18.5	-10.4%
CN(CC(=O)O)Cc1c[nH]c2ccccc12	18.8%[13.5 µM]	.	-2.4%	.	7.3%[11.4 µM]
Cc1cccc(C)c1OC[C@@H](N)C(C)C	.	.	.	.	-4.5%
CCSc1nnc(NC(=O)c2csc3c2CCC(C)C3)s1 (stereo not drawn)	5.8%	-0.5%	-7.2%	-28.4	1.6%
Cc1ccc(NC(=O)CN2C(=O)c3ccccc3Sc3ccc(C(=O)N4CCOCC4)cc32)cc1F	.	9.2%[46 µM]	.	.	.
CC1Cc2ccccc2N1C(=O)COC(=O)Cn1nnc(-c2ccccc2)n1 (stereo not drawn)	0.708µM*	4.1%	-24.1%	-18.9	-10.4%
Cc1cccc(C)c1-n1c(C)cc(/C=N/NC(=O)CSc2ncccn2)c1C	10µM*	4.3%	-15.4%	-14.7	-2.5%
O=C(c1ccccc1[N+](=O)[O-])N1CCc2ccccc2C1	2.4%	9.0%	12.6µM*	5.3	4.4%
O=C(CCl)Nc1nc(-c2ccco2)c(-c2ccco2)s1	0.398µM*	?	?	-5.7	-6.0%
CCn1c(SCC(=O)c2ccc(Cl)cc2)nnc1-c1ccoc1C	?	-13.2%	?	-25.2	-9.6%
Cc1cc(C=O)c(C)n1-c1ccc2c(c1)OCO2	1.41µM*	-6.7%[46 µM]	.	.	.
COc1cccc(CN(Cc2cccnc2)S(=O)(=O)c2ccc(-n3cnnn3)c(C)c2)c1	25.1µM*	?	-17.5%	35.2	0.7%
Cc1ccc(NC(=O)N2CCCN(Cc3ccc(F)cc3)C2)cc1C	-1.3%	-0.8%	-14.9%	?	?
CCSc1nnnn1-c1ccccc1	?	10.1%	-8.1%	-13.8	1.8%
CCOc1ccccc1CNC(=O)c1cc(-c2ccc(OC)cc2)nc2ccc(C(C)C)cc12	.	-1.2%[46 µM]	.	.	.
CC(=O)Oc1ccc2occ(C(=O)c3cccs3)c2c1	1.6%	-1.1%	-9.4%	6.1	-2.7%
Cc1ccc(OC(=O)COc2ccccc2C)c(-n2nc3ccccc3n2)c1	31.6µM*	-5.5%	?	8.1	2.7%
CC(NC(=O)CC(O)(C(F)(F)F)C(F)(F)F)c1ccccc1 (stereo not drawn)	9.1%	-1.3%	-8.4%	-87.6*	4.5%
COC(=O)CSc1nc2c(c(-c3ccc(C)o3)c1C#N)CCCC2	?	5.0%	?	7.7	-0.9%
COc1ccc(N=C2SC(CC(=O)Nc3ccccc3F)C(=O)N2Cc2ccco2)cc1 (stereo not drawn)	2.51µM*	?	-7.6%	-3.2	-2.0%
Cn1c(=O)c2c(nc(CN3CCN(c4ccccc4F)CC3)n2CCN2CCOCC2)n(C)c1=O	?	-6.4%	-8.8%	-100.0*	-3.0%
COc1cc(C)ccc1OCCSc1nc2ccc(NC(=O)c3cccs3)cc2s1	.	-9.7%[46 µM]	.	.	.
O=C(O)c1ccc(NS(=O)(=O)c2ccsc2C(=O)O)c(O)c1	11.2%	.	-11.0%	.	-1.0%
CC1CCN(C(=S)c2ccc([N+](=O)[O-])cc2)CC1	?	-9.4%	22.4µM*	-8.2	-4.8%
COc1ccc(S(=O)(=O)N2CCC(C(=O)N3CCCCC3)CC2)cc1Cl	0.6%	-21.3%	15.8µM*	61.2	1.6%
SMILES	ALDH1A1 block	LMNA splice mod	HPGD inh	PNC inhibitor	12-hLO inh
Cc1ccc(C2=Nc3ccccc3N(CC(=O)Nc3ccccc3F)C(=O)C2)cc1C	.	-14.0%[46 µM]	.	.	.
CCOc1ccc(OCC)c(C2C(C#N)=C(N)N(c3cccnc3)C3=C2C(=O)CC(C)(C)C3)c1 (stereo not drawn)	3.55µM*	-4.0%	-19.7%	-16.6	-2.7%
CN(c1ncc(C(F)(F)F)cc1Cl)n1cc(C(N)=O)c2ccccc2c1=O	25.1µM*	-4.1%	-5.4%	-9.2	-5.6%
O=C(Nc1nccs1)c1ccccc1[N+](=O)[O-]	9.7%	-9.0%	-9.9%	-14.6	1.0%
O=C(N/N=C/c1ccncc1)c1cc([N+](=O)[O-])cc([N+](=O)[O-])c1O	?	6.4%	28.2µM*	?	-28.2%
Cn1cnnc1Sc1ccc(/C=C/C(=O)c2ccc(O)cc2)cc1[N+](=O)[O-]	-2.2%	?	.	.	.
Cc1nn(Cc2ccccc2)c(Cl)c1/C=N/NC(=O)CNc1cccc(C(F)(F)F)c1	2.9%	?	-10.8%	18.3	-2.2%
O=C(Cc1cccs1)NCc1cccs1	?	14.4%	15.8µM*	?	-0.9%
CCN(CC)c1ccc(C(NC(C)=O)NC(C)=O)cc1	14.1µM*	5.8%	-14.8%	-4.2	-0.7%
Cc1n[nH]c(C)c1C(=O)CC1(O)C(=O)N(Cc2ccccc2)c2ccc(Br)cc21 (stereo not drawn)	10µM*	6.2%	-12.0%	?	11.1%
CCOc1ccccc1NC(=O)C(=O)NCC(c1cccnc1)N1CCN(c2ccccc2)CC1 (stereo not drawn)	.	1.4%[46 µM]	.	.	.
NCCC[C@@H](CC(=O)N[C@@H]1CCCC[C@H]1C(=O)N[C@H](CC(=O)N[C@@H](CCC(=O)O)CC(=O)O)Cc1c[nH]c2ccccc12)NC(=O)C[C@H](Cc1c[nH]c2ccccc12)NC(=O)[C@@H]1CNCC[C@H]1N	-4.6%	.	-4.8%	.	-1.2%
Cc1ccc(OC(=O)COc2ccccc2)c(-n2nc3ccccc3n2)c1	?	7.9%	?	27.7	1.6%
O=C1C2CCCCC2C(=O)N1c1ccc(NC2CCCCC2)c([N+](=O)[O-])c1 (stereo not drawn)	10µM*	?	-28.9%	-21.2	-1.3%
COC(=O)Cn1nnc2c(cnn2-c2ccccc2)c1=O	-6.9%	5.2%[46 µM]	.	.	.
Cc1ccc(CNC(=O)c2cnc(N(C)C)nc2)cc1	.	-4.8%[46 µM]	.	.	.
O=C(Nc1cccc(C(F)(F)F)c1)c1cc(S(=O)(=O)N2CCCC2)c[nH]1	.	21.3%[46 µM]	.	.	.
Cc1cccc(OCC(=O)Nc2ccccc2OCc2cc(=O)n3cc(C)ccc3n2)c1	.	-3.8%[46 µM]	.	.	.
CCCCn1c(-c2csc(CC)c2)n[nH]c1=S	?	?	?	?	-19.5%
Cn1c(-c2ccccc2)c(/C=N/NC(=O)c2cccnc2)c2ccccc21	-4.8%	.	.	.	.
O=C1C2Sc3[nH]c(=O)sc3C(c3ccccc3)C2C(=O)N1c1ccccc1 (stereo not drawn)	?	4.2%	-17.0%	-20.3	-7.3%
CN(C)S(=O)(=O)c1ccc2nnn(O)c2c1	4.5%	-0.5%[9.22 µM]	.	.	.
COCCCNC(=O)c1ccc(N(C)S(=O)(=O)c2ccc(OC)cc2)cc1	-5.3%	-6.2%	1.12µM*	?	2.0%
OC[C@@H]1NC[C@@H](O)[C@H]1O	.	.	.	.	2.0%
CC1Cc2ccccc2N1C(=O)CN1CCC(n2nnc3cc(C(F)(F)F)ccc32)CC1 (stereo not drawn)	11.2µM*	?	?	-28.2	-1.0%
CCOC(=O)C1=C(C)Nc2ccccc2N=C1NC(=O)Cc1ccc(OC)cc1	-9.9%	3.4%	-10.7%	2.4	0.0%

From PubChem BioAssay
